PubChem BioAssay AID2284372 (EPA ToxCast)
Inconclusive results are not listed. Calls of active or inactive are those of the source. The calls were made as follows: active = hit-call score of the fitted dose curve at least 0.9, where 1 is the maximum; inconclusive = response in the unintended direction; inactive = score below 0.9.

These compounds were tested against Glucocorticoid receptor (Homo sapiens) (UniProt P04150) (assay: ATG_hGR_EcoTox2: Attagene TRANS-FACTORIAL EcoTox-2 HepG2 Assay for human Glucocorticoid Receptor (GR)).
Sequence of Glucocorticoid receptor (Homo sapiens) (P04150 whole entry, looked up): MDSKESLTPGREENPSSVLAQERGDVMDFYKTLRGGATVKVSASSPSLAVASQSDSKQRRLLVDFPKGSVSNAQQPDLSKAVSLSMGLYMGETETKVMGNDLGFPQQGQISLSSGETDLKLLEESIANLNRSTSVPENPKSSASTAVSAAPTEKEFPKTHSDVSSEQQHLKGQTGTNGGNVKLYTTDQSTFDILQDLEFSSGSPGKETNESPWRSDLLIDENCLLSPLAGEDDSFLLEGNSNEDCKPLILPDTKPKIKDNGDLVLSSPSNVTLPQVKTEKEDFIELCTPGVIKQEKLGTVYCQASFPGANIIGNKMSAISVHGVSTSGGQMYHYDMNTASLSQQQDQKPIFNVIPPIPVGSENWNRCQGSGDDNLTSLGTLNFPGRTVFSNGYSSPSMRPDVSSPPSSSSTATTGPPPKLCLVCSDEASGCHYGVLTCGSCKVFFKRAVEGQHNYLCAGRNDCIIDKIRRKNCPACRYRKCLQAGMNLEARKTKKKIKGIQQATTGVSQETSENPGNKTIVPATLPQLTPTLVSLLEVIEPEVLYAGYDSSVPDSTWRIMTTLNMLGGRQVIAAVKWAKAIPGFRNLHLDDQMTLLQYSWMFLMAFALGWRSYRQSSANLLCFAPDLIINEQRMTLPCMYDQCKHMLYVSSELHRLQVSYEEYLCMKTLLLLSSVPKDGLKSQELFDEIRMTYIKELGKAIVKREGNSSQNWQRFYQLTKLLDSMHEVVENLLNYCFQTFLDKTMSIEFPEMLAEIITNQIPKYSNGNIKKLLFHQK
Method: ATG_EcoTox2 is a cell-based, multiplexed assay created by modifying the existing Attagene TRANS-FACTORIAL system to include a panel of nuclear receptors from some or all the following species: human (Homo sapiens), african clawed frog (Xenopus laevis), rainbow trout (Oncorhynchus mykiss), japanese medaka (Oryzias latipes), and zebrafish (Danio rerio). The ECOTOX2-FACTORIAL format uses HepG2, a human liver cell line, with measurements taken at 24 hours after chemical dosing in a 24-well plate. ATG_hGR_EcoTox2 is one of 29 assay components calculated in the ATG_EcoTox2 assay. It is designed to make measurements of mRNA induction, a form of inducible reporter, as detected with fluorescence intensity signals by Reverse transcription polymerase chain reaction (RT-PCR) and Capillary electrophoresis technology.The assay endpoint ATG_hGR_EcoTox2 was analyzed in the positive analysis fitting direction relative to DMSO as the negative control and baseline of activity. Using a type of inducible reporter, measures of mRNA for gain-of-signal activity can be used to understand the reporter gene at the transcription factor-level as they relate to the gene for glucocorticoid receptor. Furthermore, this assay endpoint can be referred to as a primary readout, because this assay has produced multiple assay endpoints where this one serves a reporter gene function. To generalize the intended target to other relatable targets, this assay endpoint is annotated to the nuclear receptor intended target family, where the subfamily is steroidal.
Human liver HepG2 cells are transiently transfected with multiple reporter transcription units (MRTUs) in 6-well plates using FuGene 6 reagent (Roche; 3 ml FuGene/1 mg DNA). The MRTU constructs are regulated by a cis-regulating element (promoter). Each RTU expresses a GAL4-UAS that regulates the transcription of a nearby target reporter gene sequence. A major difference between the CIS and TRANS system is that in CIS activities of endogenous TFs are measured, whereas the TRANS assay evaluates changes in activities of exogenous, chimeric NR-Gal4 proteins. […] At the end of 24 hour incubation, total RNA was isolated using TriZol reagent (Invitrogen). The isolated RNA is then reverse-transcribed using oligo(dT) primer and Mo-MLV reverse transcriptase (Invitrogen) with DNAse I (Ambion) treatment for 30 min. The one-tenth of the produced cDNA was amplified by PCR using Taq DNA polymerase (Invitrogen) and two reporter sequence-specific primers. […] The fragments were purified using Qiaquick PCR columns (Qiagen), analyzed on an ABI 3130xL genetic analyzer (Applied Biosystems) with peak positions identified by using a set of X-rhodamine (ROX)-labeled MapMarker1000 molecular weight standards (BioVentures). […]
With `CCCCOCN(C(=O)CCl)c1c(CC)cccc1CC` the outcome was “inactive”.
`CC(C)(Oc1ccc(Cl)cc1)C(=O)O` was tested, and the outcome was “inactive”.
For `CC(c1cc2ccccc2s1)N(O)C(N)=O` (centres undefined), the AC50 was 50 µM (active).
`O=P(Oc1ccccc1)(Oc1ccccc1)Oc1ccccc1` was tested, and the outcome was “inactive”.
